This is a sample that favours compounds with a hit; in the whole collection about 32% have one here.
CYP2C9 inh – inhibitors of human CYP2C9 | P11712 | CYP2C9 Supersomes, luciferin-H conversion, luminescence | inhibition, % at 5 µM | 20% of 96,000 active;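 active = blocking of liver enzyme CYP2C9 beyond about 50% at 5 µM, limit read from the data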
PostGolgi yeast – growth inhibition of a yeast mutant, post-Golgi transport screen | AID 739 | post-Golgi transport phenotypic cell assay | inhibition, % at 10 µM | 0.9% of 98,000 active;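 also: yeast cells grown in 1536-well plates; yeast grown about 18 h at 30C before absorbance read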
PostGolgi ctrl – growth of the yeast control strain, post-Golgi counter-screen; inhibition, % at 10 µM; 5% of 98,000 active; efflux-deficient yeast background strain, growth absorbance A615, 16 h
CYP2C19 inh – inhibitors of human CYP2C19. P33261. CYP2C19 Supersomes, luciferin-H EGE luminescence, 30 min. inhibition, % at 5 µM. 21% of 96,000 active;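 active = CYP2C19 inhibition above a set limit at 5 µM in the primary screen, cut at about 50% in these data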;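 also: plate controls were negative control wells for no effect and 2.5 mM tranylcypromine positive control for full effect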
Target sequence (P33261 whole entry, looked up): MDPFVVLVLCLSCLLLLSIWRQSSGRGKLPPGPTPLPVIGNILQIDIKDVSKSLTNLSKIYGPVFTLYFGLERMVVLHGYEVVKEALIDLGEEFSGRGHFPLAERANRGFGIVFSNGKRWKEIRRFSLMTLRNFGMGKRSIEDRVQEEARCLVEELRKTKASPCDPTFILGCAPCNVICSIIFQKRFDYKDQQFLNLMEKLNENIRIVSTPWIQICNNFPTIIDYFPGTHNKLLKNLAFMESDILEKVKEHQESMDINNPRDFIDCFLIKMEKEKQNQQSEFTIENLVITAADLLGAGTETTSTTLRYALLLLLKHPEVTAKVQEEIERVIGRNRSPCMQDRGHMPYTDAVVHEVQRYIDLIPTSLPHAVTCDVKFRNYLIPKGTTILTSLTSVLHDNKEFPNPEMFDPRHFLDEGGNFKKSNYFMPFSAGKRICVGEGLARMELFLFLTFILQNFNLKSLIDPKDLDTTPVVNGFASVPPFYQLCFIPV
CYP2C19 activ – cytochrome P450 2C19 (human) activation | recombinant CYP2C19, luciferin-H EGE luminescence; active compounds read high; 0 = fully inhibited enzyme, 1 = untreated enzyme | 96,000 tested, under 10 active | activation factor at 5 µM;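 active = activation factor of at least 2 at 5 µM in the primary screen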;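 also: 0 = wells with 2.5 mM tranylcypromine and 1 = vehicle-only wells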
CYP2C9 act – CYP2C9 (human) activation. P11712. recombinant CYP2C9, luciferin-H conversion, luminescence; active compounds read high; factor 1 = untreated enzyme, 0 = blocked. activation factor at 5 µM. 1.4% of 96,000 active. AID 1024;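 active = activation factor of 2 or more for CYP2C9 at a 5 µM dose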;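 also: 0 = sulfaphenazole-blocked wells and 1 = vehicle-only wells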
* marks the source's active call; other numbers are inactive results; . = no result given. Rule as the data show it, unless noted: active = inhibition above about 30%; inactive = the rest.

SMILES	CYP2C9 inh	PostGolgi yeast	PostGolgi ctrl	CYP2C19 inh	CYP2C19 activ	CYP2C9 act
CCC(=O)N(Cc1cc(=O)[nH]c2ccccc12)c1cccc(C)c1	27	0	6	16	0.8	0.7
CCn1c(SCc2ccc(C#N)cc2)nnc1-c1cccc(Cl)c1	14	2	17	65*	0.3	0.9
CCN(CC)CCCN=Cc1c(O)n(Cc2ccccc2)c(=O)c2ccccc12	22	3	5	17	0.8	0.8
COc1ccc(CNC(=O)C(=O)NCC2CCCO2)cc1 (stereo not drawn)	-22	0	10	-15	1.1	1.2
COC(=O)c1cc(=O)n(CCc2ccccc2)c(=Nc2ccc(F)cc2)s1	40	-7	10	-1	1	0.6
Cc1cccc(C(=O)NNC2=C(C(=O)C(F)(F)F)CCC2)c1O	94*	10	5	-11	1.1	0.1
O=C(CCC(=O)N1CCN(c2ccccn2)CC1)Nc1nnc(C2CCCCC2)s1	10	-4	7	16	0.8	0.9
CCOC(=O)C(CC)Sc1nc(N)c(NC(=O)c2ccc(OC)c(OC)c2)c(=O)[nH]1 (stereo not drawn)	0	-6	22	0	1	1
Cc1cc(Cl)ccc1OCCCC(=O)N1CCOCC1	-79	8	-9	98*	0	1.8
Nc1ccc(N2CCN(C(=O)c3cccs3)CC2)cc1	71*	2	2	97*	0	0.3
Fc1ccc(-c2nc3nc4ccccc4nc3n2Cc2ccco2)cc1	29	5	32*	13	0.9	0.7
Cc1cc(NC(=O)C2C3C(=O)N(Cc4ccc(Cl)cc4)C(C(=O)NC(C)(C)C)C34C=CC2(C)O4)no1 (stereo not drawn)	-18	4	1	-19	1.2	1.2
COC(=O)c1ccc(-c2nc3cc(Cl)c(N)cc3s2)cc1	11	0	9	60*	0.4	0.9
COc1ccc(N(CC(=O)NCC2CCCO2)S(=O)(=O)c2ccc(C)cc2)cc1OC (stereo not drawn)	55*	-6	-4	-24	1.2	0.4
Cc1cnc(NC(=O)CSc2ncc(-c3ccccc3)n2Cc2ccco2)s1	73*	5	13	32	0.7	0.3
COc1cccc(-c2nc(CS(=O)CC(=O)NCc3ccc4c(c3)OCO4)c(C)o2)c1 (stereo not drawn)	76*	3	4	77*	0.2	0.2
CCOCCCNC(=O)C1CCCCN1S(=O)(=O)c1ccc(F)cc1 (stereo not drawn)	6	1	0	19	0.8	0.9
Cc1ccc2[nH]c3c(c2c1)CN(C(=O)CN1CCN(c2ccccc2F)CC1)CC3	53*	3	13	23	0.8	0.5
Cc1cc(C)n(Cc2ccc(Cl)c(Cl)c2)c(=O)c1S(=O)(=O)c1ccccc1	-8	14	6	2	1	1.1
Cc1cccc(Cn2c(N3CCCCC3C)nc3c2c(=O)[nH]c(=O)n3C)c1 (stereo not drawn)	.	1	31*	.	.	.
O=C(O)C1CC(=O)N(c2ccc3c(c2)OCCO3)C1 (stereo not drawn)	-12	-8	15	-20	1.2	1.1
CCCc1cc(=O)[nH]c(SCc2nc3ccccc3s2)n1	39	-2	21	44	0.6	0.6
CC(=O)c1cccc(NC(=O)Nc2ccc3c(c2)N(C)C(=O)CS3)c1	59*	-11	20	68*	0.3	0.4
COC(=O)Cn1c(=NC(=O)CSCC(=O)NC2CCCCC2)sc2cc(OC)ccc21	9	-10	7	26	0.7	0.9
CC(C)NC(=O)Cn1cnc2c1c(=O)n(C)c(=O)n2C	-15	7	-1	-18	1.2	1.1
SMILES	CYP2C9 inh	PostGolgi yeast	PostGolgi ctrl	CYP2C19 inh	CYP2C19 activ	CYP2C9 act
O=C(CCSc1nnc2ccc3ccccc3n12)Nc1ccc(F)cc1	-113	16	11	31	0.7	2.1*
c1csc(-c2nn3c(Cn4nnc5ccccc54)nnc3s2)c1	-5	-5	5	5	0.9	1.1
CN(C)CC(C)(C)CNS(=O)(=O)c1ccc(Cl)c(Cl)c1	50*	-5	-3	83*	0.2	0.5
CC(=O)N(Cc1c(C)nn(-c2ccccc2)c1Cl)c1ccc(Cl)cc1	49	15	35*	90*	0.1	0.5
COC(=O)c1c(-c2ccc(F)cc2)noc1N	4	-7	9	8	0.9	1
O=C(CCN1C(=O)c2ccccc2C1=O)NC1=NCCS1	-5	-7	7	3	1	1.1
CC(OC(=O)CN(C)S(=O)(=O)c1ccc(Cl)cc1)C(=O)Nc1ncc(Cl)cc1Cl (stereo not drawn)	5	9	5	18	0.8	1
Cc1cc(N)n2ncc(-c3ccccc3)c2n1	35	-16	27	38	0.6	0.7
O=S(=O)(Nn1cnnc1)c1ccccc1Cl	20	2	2	23	0.8	0.8
CC(=O)N(CN1C(=O)c2ccccc2C1=O)c1ccccc1	29	-4	-7	59*	0.4	0.7
CCCC(=O)NCCCc1nc2ccccc2n1CC	-71	-2	8	-2	1	1.7
Cc1occc1C(=O)Nc1c(F)cc(F)cc1Br	0	-2	11	2	1	1
C=CCC(CC=C)(NC(=O)c1ccccc1C)c1ccccc1	23	16	8	51*	0.5	0.8
COc1ccc(OC)c(NC(=O)[C@H]2CC=CC[C@H]2C(=O)O)c1	-2	6	15	3	1	1
CC1CCCC(C(=O)OCc2ccccc2)N1 (stereo not drawn)	.	3	2	.	.	.
O=C(CNS(=O)(=O)c1ccccc1)N1CCN(c2ccccc2)CC1	-9	0	34*	3	1	1.1
COc1ccc(CNC(=O)c2ccc(NC(=O)CC3SC(N4CCCCC4)=NC3=O)cc2)cc1 (stereo not drawn)	24	16	11	3	1	0.8
COC(=O)c1ccc(C(=O)OC)c(NC(=O)CN(c2ccc3c(c2)OCO3)S(C)(=O)=O)c1	76*	6	11	89*	0.1	0.2
COC(=O)C1=C(C)N(Cc2ccc(OC)c(OC)c2)C(=O)C1	-3	6	2	20	0.8	1
COCCNC(=O)C1=C(N)C(C(=O)Nc2ccc(C)c(S(=O)(=O)N3CCCCC3)c2)SC1=Nc1ccc(C)cc1C (stereo not drawn)	75*	2	4	24	0.8	0.2
CSC1=C(C#N)C(c2ccc(Cl)cc2)C2=C(CC(C)(C)CC2=O)N1 (stereo not drawn)	65*	.	.	24	0.8	0.3
COc1ccc(-c2[nH]c(-c3ccc(C)cc3)nc2SCC(=O)NCc2ccco2)cc1OC	44	-2	-5	64*	0.4	0.6
COc1ccc(-c2csc(NC(=O)C3CCCCN3S(=O)(=O)c3ccccc3)n2)cc1 (stereo not drawn)	88*	6	52*	39	0.6	0.1
CC1CCc2nc(NC(=O)c3ccco3)sc2C1 (stereo not drawn)	56*	8	-4	66*	0.3	0.4
